Data published in the supplement of paper PMC12494721.
Counter-ions that a name gives are not always drawn.

How the values were obtained:
Conditions in all cases: incubation time: 27 h, anaerobic, 37 °C;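 for the amine columns active = adjusted P below 0.05 in both replicates with a change the same way and a mean fold change under 0.8 or over 1.25; inactive = the rest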
[1] = system: Clostridium sporogenes DSM 1664; experiment: growth (OD595) fold change vs plate DMSO controls (fold change (ratio)); higher = more growth
Method in brief: (§1)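 The reported measure is growth: the fold change against the median of DMSO controls on the plate. Absorbance at 595 nm from anaerobic 96-well mGAM cultures grown for 27 h at 37 °C was blank-subtracted, corrected for background with 20 µM compound solutions in water, and converted to OD with a calibration factor of 5. Fold changes above 1.5 appear as NA, and values are the mean of 2 biological replicates.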

Escherichia coli IAI1 [2] = experiment: as above
Method in brief: as §1

[3] = system: Klebsiella aerogenes DSM 30053; experiment: as above
Method in brief: as §1

[4] = system: Ruminococcus gnavus DSM 108212; experiment: as above
Method in brief: as §1

[5] = system: Klebsiella aerogenes DSM 30053; experiment: fold change of Histamine concentration vs plate DMSO controls (fold change (ratio)); higher = more amine produced, active = hit call of the paper (significant change in both replicates, either direction)
Method in brief: (§2)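 Extracts of whole anaerobic mGAM cultures were analysed for amines by LC–triple-quadrupole MS with dynamic MRM and external calibration curves, with drift corrected within batch. Four gut strains were grown at 37 °C for 27 h in 80 µL wells with compounds at 20 µM final, sweeteners at 50 µM final. Each value expresses fold change over plate DMSO controls. The average of 2 biological replicates is shown.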

[6] = system: Clostridium sporogenes DSM 1664; experiment: fold change of Tryptamine concentration vs plate DMSO controls (fold change (ratio)); higher = more amine produced, active = hit call of the paper (significant change in both replicates, either direction)
Method in brief: as §2

[7] = system: Ruminococcus gnavus DSM 108212; experiment: as above
Method in brief: as §2

Escherichia coli IAI1 [8] = experiment: fold change of Putrescine concentration vs plate DMSO controls (fold change (ratio)); higher = more amine produced, active = hit call of the paper (significant change in both replicates, either direction)
Method in brief: as §2

[9] = system: Klebsiella aerogenes DSM 30053; experiment: as above
Method in brief: as §2

Escherichia coli IAI1 [10] = experiment: fold change of Cadaverine concentration vs plate DMSO controls (fold change (ratio)); higher = more amine produced, active = hit call of the paper (significant change in both replicates, either direction)
Method in brief: as §2

[11] = system: Klebsiella aerogenes DSM 30053; experiment: as above
Method in brief: as §2

[12] = system: Ruminococcus gnavus DSM 108212; experiment: fold change of 2-Phenylethylamine concentration vs plate DMSO controls (fold change (ratio)); higher = more amine produced, active = hit call of the paper (significant change in both replicates, either direction)
Method in brief: as §2

| SMILES | growth [1] | growth (Escherichia coli IAI1 [2]) | growth [3] | growth [4] | fold change of Histamine concentration [5] | fold change of Tryptamine concentration [6] | fold change of Tryptamine concentration [7] | fold change of Putrescine concentration (Escherichia coli IAI1 [8]) | fold change of Putrescine concentration [9] | fold change of Cadaverine concentration (Escherichia coli IAI1 [10]) | fold change of Cadaverine concentration [11] | fold change of 2-Phenylethylamine concentration [12] |
| --- | --- | --- | --- | --- | --- | --- | --- | --- | --- | --- | --- | --- |
| CCc1cccc2c3c([nH]c12)C(CC)(CC(=O)O)OCC3 (centres undefined) [Etodolac] (20 µM) | 1.08 | 1.03 | 1.1 | 1.06 | 1.06 (inactive) | 0.981 (inactive) | 1.06 (inactive) | 0.968 (inactive) | 0.949 (inactive) | 0.975 (inactive) | 0.991 (inactive) | 1.12 (inactive) |
| CCOC(=O)N1CCC(=C2c3ccc(Cl)cc3CCc3cccnc32)CC1 [Loratadine] (20 µM) | 1.04 | 1.01 | 1.04 | 0.87 | 0.98 (inactive) | 1.18 (inactive) | 0.864 (inactive) | 1.02 (inactive) | 0.999 (inactive) | 1.05 (inactive) | 1 (inactive) | 0.808 (inactive) |
| Nc1ccc(C(=O)O)c(O)c1 [Aminosalicylic acid] (20 µM) | 1.11 | 1.02 | 1.02 | 0.97 | 1.06 (inactive) | 1 (inactive) | 0.999 (inactive) | 1.01 (inactive) | 1.01 (inactive) | 1.02 (inactive) | 0.98 (inactive) | 0.981 (inactive) |
| CN(C)C/C=C(/c1ccc(Br)cc1)c1cccnc1 [Zimelidine dihydrochloride monohydrate] (20 µM) | 0.928 | 0.997 | 0.991 | 1.03 | 1.01 (inactive) | 1.03 (inactive) | 0.987 (inactive) | 0.804 (inactive) | 0.993 (inactive) | 1.49 (active) | 0.978 (inactive) | 1.04 (inactive) |
| CC(C)C[C@H](NC(=O)[C@@H](O)[C@H](N)Cc1ccccc1)C(=O)O [Ubenimex] (20 µM) | 1.02 | 0.971 | 0.969 | 0.332 | 0.887 (inactive) | 1.15 (inactive) | 0.148 (active) | 1.04 (inactive) | 0.95 (inactive) | 0.936 (inactive) | 0.973 (inactive) | 0.168 (active) |
| COc1cc(N)c(Cl)cc1C(=O)NC1CCN(Cc2ccccc2)CC1 [Clebopride maleate] (20 µM) | 1.05 | 0.95 | 0.981 | 0.875 | 1 (inactive) | 1.01 (inactive) | 0.985 (inactive) | 0.926 (inactive) | 0.976 (inactive) | 0.984 (inactive) | 0.999 (inactive) | 0.985 (inactive) |
| N[C@@H](Cc1cc(I)c(Oc2cc(I)c(O)c(I)c2)c(I)c1)C(=O)O [(L) Thyroxine] (20 µM) | 1.27 | 0.975 | 1.01 | 0.958 | 1.05 (inactive) | 1.27 (inactive) | 0.99 (inactive) | 1.01 (inactive) | 1 (inactive) | 1 (inactive) | 1.01 (inactive) | 1.03 (inactive) |
| O=C(OCC(O)CO)c1ccccc1Nc1ccnc2cc(Cl)ccc12 (centres undefined) [Glafenine hydrochloride] (20 µM) | 1.08 | 0.957 | 0.977 | 0.831 | 1.01 (inactive) | 0.965 (inactive) | 1.03 (inactive) | 0.998 (inactive) | 0.999 (inactive) | 0.998 (inactive) | 1.01 (inactive) | 1.04 (inactive) |
| CCC(=O)OCC(=O)[C@@]1(OC(=O)CC)[C@H](C)C[C@H]2[C@H]3[C@H]([C@@H](O)C[C@@]21C)[C@@]1(C)C=CC(=O)C=C1C[C@H]3Cl [Alclometasone dipropionate] (20 µM) | 1.15 | 1.07 | 1.01 | 0.881 | 1.04 (inactive) | 1 (inactive) | 0.947 (inactive) | 1.03 (inactive) | 1.02 (inactive) | 0.986 (inactive) | 0.997 (inactive) | 0.97 (inactive) |
| CN1CCC[C@@H]1CCO[C@](C)(c1ccccc1)c1ccc(Cl)cc1 [Clemastine fumarate] (20 µM) | 1.2 | 1.02 | 1.09 | 0.749 | 0.843 (inactive) | 1 (inactive) | 0.851 (inactive) | 1.06 (inactive) | 0.975 (inactive) | 1.12 (inactive) | 1.03 (inactive) | 0.886 (inactive) |
| CCN1CC(CCN2CCOCC2)C(c2ccccc2)(c2ccccc2)C1=O (centres undefined) [Doxapram hydrochloride] (20 µM) | 1.01 | 0.969 | 0.996 | 0.884 | 0.932 (inactive) | 1.09 (inactive) | 1.07 (inactive) | 0.977 (inactive) | 0.978 (inactive) | 1.01 (inactive) | 1.02 (inactive) | 1.08 (inactive) |
| CC(C)NC[C@@H](O)COc1cccc2ccccc12 [(R) Propranolol hydrochloride] (20 µM) | 1.08 | 0.856 | 0.86 | 0.617 | 1.01 (inactive) | 1.04 (inactive) | 0.95 (inactive) | 0.979 (inactive) | 0.993 (inactive) | 1.01 (inactive) | 0.987 (inactive) | 0.945 (inactive) |
